The values below come from PubChem BioAssay (NCATS).

The target in experiment [1] is Glutathione peroxidase 1 (Homo sapiens) (UniProt P07203). The experiment can be described thus: Primary qHTS Assay for Inhibitors of Recombinant Selenoprotein Glutathione Peroxidase 1 (GPX1) (AID 1845191). In a few lines: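 NADPH consumption tracked by fluorescence at 340/450 nm between t=0 and t=15 min, room temperature. Final mix: 10 nM GPX1, 100 nM glutathione reductase, 1 mM GSH, 0.5 mM NADPH, 0.5 mM cumene hydroperoxide, 0.01% BSA; 30 min compound–enzyme preincubation.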

Experiment [2] concerns the target Phospholipid hydroperoxide glutathione peroxidase GPX4 (Homo sapiens) (UniProt P36969). The experiment can be described thus: Primary qHTS Assay for Inhibitors of Recombinant Selenoprotein Glutathione Peroxidase 4 (GPX4) (AID 1845192). As to activity change, negative = inhibition: series mostly up to about 50 µM. In a few lines:
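NADPH consumption followed by fluorescence at 340/450 nm, t=0 and after 15 min at room temperature. Reaction started with cumene hydroperoxide (0.5 mM final) after 30 min compound–GPX4 preincubation; final 200 nM GPX4, 100 nM GR, 1 mM GSH, 0.5 mM NADPH.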
For orientation: In qHTS, concentration-response curves come from the screen itself.

Each structure is given as a SMILES string. Inconclusive results are not listed. Unmarked numbers belong to inactive results. Activity calls are given as the source filed them. Calls follow the shape of the dose curve; as a rule, active = well fitted inhibition curve with a large enough effect; inconclusive = small, poorly fitted or top-dose-only effect; inactive = flat fitted curve, though single readings scatter.
% is scaled to controls: 0 for no effect and ±100 for the full control effect; potency is read from the fitted curve at half-maximal effect.
Also: nearly all actives have a fitted effect of over 65% in size.

Phospholipid hydroperoxide glutathione peroxidase GPX4 (Homo sapiens), sequence (P36969 whole entry, looked up): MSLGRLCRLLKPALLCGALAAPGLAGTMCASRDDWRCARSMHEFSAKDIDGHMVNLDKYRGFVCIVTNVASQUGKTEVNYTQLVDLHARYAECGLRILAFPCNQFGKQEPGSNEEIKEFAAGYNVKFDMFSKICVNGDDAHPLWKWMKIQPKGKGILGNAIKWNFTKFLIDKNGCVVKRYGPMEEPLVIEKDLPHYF
Glutathione peroxidase 1 (Homo sapiens), sequence (P07203 whole entry, looked up): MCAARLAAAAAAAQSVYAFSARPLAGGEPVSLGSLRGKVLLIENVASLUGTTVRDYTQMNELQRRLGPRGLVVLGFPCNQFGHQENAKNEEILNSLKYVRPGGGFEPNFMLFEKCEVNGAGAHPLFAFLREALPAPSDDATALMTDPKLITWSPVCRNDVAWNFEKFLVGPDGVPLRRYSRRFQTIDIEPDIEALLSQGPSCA

As for `CCCC(=O)O[C@]1(C(=O)COC(C)=O)CC[C@H]2C3C[C@H](F)C4=CC(=O)C=C[C@]4(C)[C@@]3(F)[C@@H](O)C[C@@]21C` (stereo not given in full), the Potency entry in experiment [1] and in experiment [2] was “inactive” throughout.
In the case of `C[N+](C)(C)CCOP(=O)([O-])OP(=O)(O)OC[C@H]1OC(n2ccc(N)nc2=O)[C@H](O)[C@@H]1O` (stereo not given in full), in experiment [1], the outcome was “inactive [at 0.4 µM]”. In experiment [2], the activity change, negative = inhibition was 0.205% [at 0.409 µM].
On to `C=C[C@]1(C)C[C@@H](OC(=O)CSC2C[C@H]3CC[C@@H](C2)N3C)C2(C)[C@H](C)CCC3(CCC(=O)[C@H]32)[C@@H](C)[C@@H]1O` (stereo not given in full), for which the Potency entry in experiment [1] and in experiment [2] was “inactive” in each case.
As for `CCCCCCCCCCCCCCCC(=O)OCC(=O)[C@@]1(O)[C@H](C)C[C@H]2[C@@H]3CCC4=CC(=O)C=C[C@]4(C)[C@@]3(F)[C@@H](O)C[C@@]21C`, the Potency result in experiment [1] and in experiment [2] was “inactive” each time.
Take `Cc1cc2nc3c(=O)[nH]c(=O)nc-3n(C[C@H](O)[C@H](O)[C@H](O)COP(=O)(O)OP(=O)(O)OC[C@H]3O[C@@H](n4cnc5c(N)ncnc54)[C@H](O)[C@H]3O)c2cc1C`: the Potency entry in experiment [1] and in experiment [2] was “inactive” in each case.
Turning to `CC(=O)O[C@]1(C(C)=O)CC[C@H]2[C@@H]3C=C(C)C4=CC(=O)CC[C@@H]4[C@H]3CC[C@@]21C`, the Potency entry in experiment [1] and in experiment [2] was “inactive” in each case.
Turning to `CCCCCCCCCC(=O)OC1(c2ccc(Cl)cc2)CCN(CCCC(=O)c2ccc(F)cc2)CC1`, the Potency entry in experiment [1] and in experiment [2] was “inactive” in each case.
Consider `CCC1OC(=O)C(C)C(OC2CC(C)(OC)C(O)C(C)O2)C(C)C(OC2OC(C)CC(N(C)C)C2O)C(C)(O)CC(C)C2NC(COCCOC)OC(C2C)C1(C)O` (stereo not given), for which the Potency entry in experiment [1] and in experiment [2] was “inactive” each time.
Take `CCC(=O)NC[C@@H]1C[C@H]1c1cccc2c1CCO2`: the Potency result in experiment [1] and in experiment [2] was “inactive” each time.
For `CC(C)C(=O)OCC(=O)[C@@]12OC(C3CCCCC3)O[C@@H]1C[C@H]1[C@@H]3CCC4=CC(=O)C=C[C@]4(C)[C@H]3[C@@H](O)C[C@@]12C` (stereo not given in full), the Potency entry in experiment [1] and in experiment [2] was “inactive” in each case.
Take `[2H]C([2H])([2H])C(CCC[C@@H](C)[C@H]1CC[C@H]2/C(=C/C=C3\C[C@@H](O)C[C@H](O)C3=C)CCC[C@]12C)C([2H])([2H])[2H]`: in experiment [1], the Potency entry is “inactive”. Also, in experiment [2], the Potency is 14.1 µM (active).
The like results for `CCCC[C@H](C)C[C@H](O)/C=C/[C@H]1[C@H](O)CC(=O)[C@@H]1CCCC/C=C/C(=O)O` were, in that order, “inactive” and “inactive”.
Consider `[2H]C([2H])([2H])C(O)(CCO[C@@H](C)[C@H]1CC[C@H]2/C(=C/C=C3\C[C@@H](O)C[C@H](O)C3=C)CCC[C@]12C)C([2H])([2H])[2H]`, for which the Potency entry in experiment [1] and in experiment [2] was “inactive” each time.
`CCC(=O)O[C@]1(C(=O)COC(C)=O)CC[C@H]2[C@@H]3CCC4=CC(=O)CC[C@]4(C)[C@H]3[C@@H](O)C[C@@]21C`: the Potency result in experiment [1] and in experiment [2] was “inactive” each time.
For `O=[N+]([O-])c1ccc(/C=C/c2cccc(CO)n2)o1`, the Potency entry in experiment [1] and in experiment [2] was “inactive” in each case.
`CN1C2CC[C@@H]1CC(OC(=O)[C@H](CO)c1ccccc1)C2` (stereo not given in full): the Potency result in experiment [1] and in experiment [2] was “inactive” each time.
On to `CC[C@H](C)[C@@H]([C@@H](CC(=O)N1CCC[C@H]1[C@H](OC)[C@@H](C)C(=O)NCCc1ccccc1)OC)N(C)C(=O)[C@@H](NC(=O)[C@H](C(C)C)N(C)C)C(C)C`, for which the Potency entry in experiment [1] and in experiment [2] was “inactive” throughout.
Consider `CCCCC(=O)O[C@]1(C(=O)COC(C)=O)CC[C@H]2[C@@H]3CCC4=CC(=O)C=C[C@]4(C)[C@H]3[C@@H](O)C[C@@]21C`, for which the Potency result in experiment [1] and in experiment [2] was “inactive” throughout.
Take `CCN1CCC(=C2c3ccccc3CCc3ccccc32)C1C` (stereo not given): the Potency result in experiment [1] and in experiment [2] was “inactive” each time.
In the case of `C=C1/C(=C/C=C2\CCC[C@]3(C)[C@@H]([C@H](C)CC[C@@H](O)C(C)C)CC[C@@H]23)C[C@@H](O)C[C@@H]1O`, the Potency entry in experiment [1] is “inactive”. Also, the Potency in experiment [2] was 15.8 µM (active).
For the compound `CCC(CN)CC(C)CNCC(O)CNCC(CC)CC(CC)CN` (stereo not given), the Potency entry in experiment [1] and in experiment [2] was “inactive” throughout.
For the compound `OC[C@H]1O[C@@H](OC[C@H]2O[C@@H](O[C@@H]3[C@@H](O)[C@H](O)O[C@H](CO)[C@H]3O)[C@H](O)[C@@H](O[C@@H]3O[C@H](CO)[C@@H](O)[C@H](O)[C@H]3O)[C@@H]2O)[C@H](O)[C@@H](O)[C@@H]1O`, the Potency result in experiment [1] and in experiment [2] was “inactive” each time.
As for `C[C@]12C=CC(=O)C=C1CC[C@@H]1[C@@H]2[C@@H](O)C[C@@]2(C)[C@H]1CC[C@]2(O)C(=O)COP(=O)(O)O`, the outcome in experiment [1] was “inactive [at 9.52 µM]”; in experiment [2] it was “inactive [at 9.73 µM]”.
For the compound `O=c1c2c(c1=O)N(CCP(=O)(O)O)CCCN2`, the Potency entry in experiment [1] and in experiment [2] was “inactive” each time.
Turning to `Cc1ncc([N+](=O)[O-])n1CCOC(=O)c1ccccc1`, the Potency result in experiment [1] and in experiment [2] was “inactive” in each case.
Regarding `C[C@H]1O[C@]2(CS1)CN1CCC2CC1`, the Potency entry in experiment [1] and in experiment [2] was “inactive” in each case.
Take `C=CCN1CC[C@]23c4c5ccc(O)c4O[C@H]2[C@@H](OCCOCCOCCOCCOCCOCCOCCOC)CC[C@@]3(O)[C@H]1C5`: the Potency entry in experiment [1] and in experiment [2] was “inactive” in each case.
As for `CC(C)OC(=O)CCC/C=C\C[C@@H]1[C@@H](CC[C@@H](O)CCc2ccccc2)[C@H](O)C[C@@H]1O`, the outcome in experiment [1] was “inactive [at 9.52 µM]”. Also, the activity change, negative = inhibition in experiment [2] is 4.91% [at 9.73 µM].
Take `C[C@@H]1O[C@@H](O[C@@H]2/C=C/C=C/C=C\C=C\C[C@H](C)OC(=O)/C=C/[C@H]3O[C@@H]3C[C@H](O)C[C@]3(O)C[C@@H](O)[C@@H](C(=O)O)[C@H](C2)O3)[C@H](O)[C@H](N)[C@@H]1O`: the Potency entry in experiment [1] was “inactive”. In addition, the activity change, negative = inhibition in experiment [2] is -18.7% [at 9.73 µM].
On to `O=C(O)[C@@H]1C(=CCO)O[C@@H]2CC(=O)N12`, for which the Potency result in experiment [1] and in experiment [2] was “inactive” each time.
`COc1cc(/C=C\C(=O)N2CCN(CC(=O)N3CCCC3)CC2)cc(OC)c1OC`: the Potency result in experiment [1] and in experiment [2] was “inactive” throughout.
Turning to `CCCCCCCC(=O)N[C@H](CN1CCCC1)[C@H](O)c1ccc2c(c1)OCCO2`, the Potency entry in experiment [1] and in experiment [2] was “inactive” throughout.
With `OCC1OC(c2ccc(Cl)c(Cc3ccc(OC4CCOC4)cc3)c2)C(O)C(O)C1O` (stereo not given), the Potency entry in experiment [1] and in experiment [2] was “inactive” in each case.
Regarding `O=C(O)[C@H]1OC(O)[C@H](O)[C@@H](O)[C@@H]1O` (stereo not given in full), the Potency result in experiment [1] and in experiment [2] was “inactive” throughout.
On to `Cc1oc(=O)oc1COC(=O)N1CC[C@@H](N2CC/C(=C\C3=C(C(=O)O)N4C(=O)[C@@H](NC(=O)/C(=N/O)c5nsc(N)n5)[C@H]4SC3)C2=O)C1`, for which the figures for the Potency in experiment [1] and in experiment [2] were 7.18 µM (active) and 10 µM (active), respectively.
